Bioassay records as filed in PubChem BioAssay.
The sample as a whole holds a higher share of hits than the screen did.
RmlC RmlD mix: RmlC and RmlD coupled enzyme inhibitors, primary screen, biochemical, 384-well, compound mixtures, retest; RmlC/RmlD coupled enzyme inhibition, 384-well mixture HTS; inhibition, % at 5.5 µM; 110,000 compounds, 0.39% hits; AID 1532, 2009; in the data active = inhibition above about 30%, passing the limit was not always enough
RT RNaseH block: HIV-1 RT RNase H inhibitors, primary screen, biochemical, fluorescence | Gag-Pol polyprotein (Human immunodeficiency virus type 1 group M subtype B (isolate … | RT-RNase H RNA/DNA duplex cleavage | inhibition, % at 10 µM | 65,000 compounds, 1.9% hits; in the data active = inhibition above about 50%
RmlCD artifact: counter-screen for RmlC/RmlD inhibitors: fluorescence artifact, dose response, artefact control, biochemical; RmlC/RmlD assay fluorescence artifact counter-screen; shares compounds with RmlC RmlD mix; 360 compounds, 96% hits; calls only; call rule not given here;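 also: compound alone with no enzyme and no substrates present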
Starred values were filed as active, the others as inactive; i = inactive; x = no result given; + = active, no number.

SMILES	RmlC RmlD mix	RT RNaseH block	RmlCD artifact
O=C(CN1C(=O)NC2NC(=O)NC21)NC1CCCCC1 (stereo unspecified)	x	-10	x
Cc1ccc(NCN2C(=O)C3CC=C(Cl)CC3C2=O)cc1 (stereo unspecified)	3	x	x
CSc1ccc(Cn2nnc(C(=O)Nc3ccc(C)c(C)c3)c2N)cc1	5	x	x
Cc1ccc(CCNc2ccccc2C)cn1	6	x	x
O=C(CCCn1c(=O)[nH]c2ccsc2c1=O)N1CCN(c2ccccn2)CC1	70*	-5	i
Cc1ccc(C(=O)CSc2nnc(-c3ccccc3)o2)cc1	-3	x	x
C=CCNc1oc(-c2cccs2)nc1C#N	108*	x	+
CN(C(=O)c1ccncc1)c1nnc(-c2ccncc2)s1	103*	-30	+
O=C(CSc1nnnn1-c1ccccc1)Nc1nsc(-c2ccccc2)n1	11	-6	x
CN(CCO)c1nc(N)c2c(N)nc3c(c2c1C#N)CC(=O)N3C1CCCC1	30*	x	+
CC1(C)CC(NC(=O)c2coc(=O)c(Br)c2)CC(C)(C)N1	10	4	x
COc1cc(C(=O)Nc2cnc(NC(=O)C(C)C)cc2C)cc(OC)c1OC	4	-6	x
O=c1oc2c(CN3CCCCC3)c(O)ccc2c2c1CCCC2	96*	x	+
Nc1c(C(=O)Nc2ccc(Br)cc2)sc2nc(-c3ccco3)ccc12	-37	x	x
CCCc1cc(N2CCN(C(=O)c3ccco3)CC2)n2c(nc3ccccc32)c1C#N	39*	x	+
O=C(O)c1ccc(-c2nc3ccccc3[nH]2)cc1	x	x	i
CCc1ccccc1OCc1nnc(N)s1	-7	-63	x
Cc1ccc2nc(-c3ccc(NC(=S)NCCC(C)C)cc3)sc2c1	130*	x	+
CCn1c(SCc2nc(-c3ccc(OC)c(OC)c3)no2)nnc1-c1cccs1	9	-13	x
O=C(Nc1ccc2nc(-c3ccccc3)[nH]c2c1)c1ccco1	-10	x	x
O=C(O)C(O)c1ccccc1 (stereo unspecified)	-34	x	x
CNC(=S)N1C2CCC1CC(NC(=O)NC13CC4CC(CC(C4)C1)C3)C2 (stereo unspecified)	4	x	x
Cc1ccc(-c2nc3ncccc3o2)cc1NC(=O)COc1ccccc1	-12	x	x
CCOC(=O)CSc1nc2ccccc2c(=O)n1CC1CCC(C(=O)NCc2ccco2)CC1 (stereo unspecified)	0	40	x
COCC(=O)N(C)c1nnc(-c2ccccn2)s1	111*	18	+
SMILES	RmlC RmlD mix	RT RNaseH block	RmlCD artifact
CCc1ccc(CNC(=O)CN2C(=O)COc3ccccc32)cc1	7	-2	x
CCOC(=O)N(c1ccccc1)P1(=S)OCC(C)O1 (stereo unspecified)	-6	-1	x
COC(=O)Cc1c(C)c2ccc(OCC(=O)N(C)C)cc2oc1=O	31*	x	+
CCCCOc1ccccc1NC(=O)CC1Nc2ccccc2NC1=O (stereo unspecified)	-6	69*	x
Cc1ccc(-c2ccc(=O)n(CC(=O)N3CCN(c4cccc(C)c4)C(C)C3)n2)cc1 (stereo unspecified)	-2	-23	x
O=C(NCc1ccco1)c1ccc2nc3sc4c(c3c(=O)n2c1)CCCC4	46*	18	+
O=C(CCSc1ccccc1)Nc1ccc(S(=O)(=O)N2CCOCC2)cc1	-5	-18	x
Cc1ccc(OCc2nnc(SCC(=O)c3cccc([N+](=O)[O-])c3)n2C)cc1	-11	x	x
CCCc1cc(=O)n2c([nH]c3ccccc32)c1C#N	39*	x	+
CC1(c2nnc(-c3cccc(Cl)c3)o2)CC(c2cccnc2)=NO1 (stereo unspecified)	-14	x	x
Cc1cc(C)c(NC(=O)C(C)Sc2nnc(-c3ccco3)n2-c2ccccc2)c(C)c1 (stereo unspecified)	22	x	x
Cc1cccc(NC(=O)c2sc3nc(-c4ccccc4)cn3c2C)n1	-21	9	x
